“And” between values parts separate entries of the source, which are not always exact repeats. Identical values can stand only once. Inconclusive results are not listed. Some compounds were tested as several samples or in several runs, with calls that do not always agree. The source made the active and inactive calls. Unless noted, the call rests on the fitted dose curve; in most records, active means well fitted curve in the direction sought with a large enough effect in the repeat runs; inconclusive means weak or mixed curves; inactive means no such curve, though single readings can be large; an effect the other way counts as inactive or inconclusive.
Experiments:
[1] = qHTS assay to identify small molecule agonists of the peroxisome proliferator-activated receptor delta (PPARd) signaling pathway - cell viability counter screen (AID 743211); further: nearly all actives have a fitted effect of over 55% in size; further: potency means the concentration at half of the fitted maximal effect
How it was run: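 HEK293H PPARd-bla, 3000 cells/well; 5 h preincubation 37C/5% CO2; cpd in DMSO, 17 h 37C; B/G FRET substrate 2 h RT; CellTiter-Glo 30 min RT, luminescence.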

[2] = target: Peroxisome proliferator-activated receptor delta (Homo sapiens) (UniProt Q03181); test: qHTS assay to identify small molecule agonists of the peroxisome proliferator-activated receptor delta (PPARd) signaling pathway (AID 743212; calls by dose curve;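 further: HEK293H cells with PPARd UAS beta-lactamase reporter GeneBLAzer system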)
How it was run: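 Beta-lactamase reporter readout: a ratiometric FRET signal from the LiveBLAzer substrate after 2 h at room temperature. Compound exposure at 37 °C in PPARδ-bla HEK293H cells driven by an upstream activator sequence.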

[3] = target: Peroxisome proliferator-activated receptor delta (Homo sapiens) (UniProt Q03181); test: qHTS assay to identify small molecule antagonists of the peroxisome proliferator-activated receptor delta (PPARd) signaling pathway (AID 743215; active means well fitted inhibition curve with a large enough effect in the signal ratio in the repeat runs, not every such curve was filed as active; the % refers to the signal ratio;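 further: cells stimulated with agonist L165041 at 300 nM final during compound exposure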; further: potency means the concentration at half of the fitted maximal effect)
How it was run: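 Here, a reporter line (HEK293H, beta-lactamase under a UAS) measures PPARd signaling. Compounds are tested against agonist L165041 at 300 nM final concentration over 17 h at 37 C, with fluorescence read after substrate.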

[4] = qHTS assay to identify small molecule agonists of the farnesoid-X-receptor (FXR) signaling pathway - cell viability counter screen (AID 743218); further: nearly all actives have a fitted effect of over 45% in size; further: potency means the concentration at half of the fitted maximal effect
How it was run: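 Quantitative HTS counter screen measuring ATP-based viability via CellTiter-Glo luminescence in HEK 293T cells carrying a UAS-driven beta-lactamase reporter, after 16 h compound exposure at 37 C.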

[5] = qHTS assay to identify small molecule antagonists of the farnesoid-X-receptor (FXR) signaling pathway - cell viability counter screen (AID 743221; active means well fitted cell-killing curve with a large enough effect in the repeat runs, not every such curve was filed as active; further: nearly all actives have a fitted effect of over 50% in size)
How it was run: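 Luminescence from CellTiter-Glo measures cytotoxicity in GeneBLAzer FXR-UAS-bla HEK 293T cells. Cells were exposed to compounds with 50 uM chenodeoxycholic acid (final) for 16 h at 37 C, in wells also used for the reporter readout.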

[6] = target: Vitamin D3 receptor (Homo sapiens) (UniProt P11473); test: qHTS assay to identify small molecule agonists of the vitamin D receptor (VDR) signaling pathway (AID 743222; calls by dose curve)
How it was run: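 Tox21 cell reporter format: VDR-bla line, 16 h compound exposure in 5% CO2 at 37C, then fluorescence intensity after 2 h with LiveBLAzer B/G FRET substrate.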

[7] = target: Vitamin D3 receptor (Homo sapiens) (UniProt P11473); test: qHTS assay to identify small molecule antagonists of the vitamin D receptor (VDR) signaling pathway (AID 743223; active means well fitted inhibition curve with a large enough effect in the signal ratio in the repeat runs, not every such curve was filed as active; the % refers to the signal ratio)
How it was run: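 Antagonist mode uses 1alpha,25-dihydroxyvitamin D3 at 3 nM final as stimulus. VDR-bla cells receive compounds in DMSO, incubate 16 h at 37C, then a beta-lactamase FRET substrate for 2 h at room temperature before fluorescence measurement.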

[8] = qHTS assay to identify small molecule agonists of the vitamin D receptor (VDR) signaling pathway - cell viability counter screen (AID 743224); further: nearly all actives have a fitted effect of over 50% in size; further: potency means the concentration at half of the fitted maximal effect
How it was run: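 CellTiter-Glo viability readout on VDR-bla cells, measured after 16 h of compound treatment at 37C in the same wells.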

[9] = qHTS assay to identify small molecule antagonists of the vitamin D receptor (VDR) signaling pathway - cell viability counter screen (AID 743225); further: nearly all actives have a fitted effect of over 50% in size; further: potency means the concentration at half of the fitted maximal effect
How it was run: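 Read-out: CellTiter-Glo luminescence measured 30 min after reagent addition at room temperature. Cells were VDR-bla HEK 293T exposed 16 h at 37C, 5% CO2, to compound with 3 nM final calcitriol agonist.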

[10] = qHTS assay to identify small molecule agonists of the NFkB signaling pathway - cell viability counter screen (AID 1159515; calls by dose curve; further: nearly all actives have a fitted effect of over 55% in size; further: potency means the concentration at half of the fitted maximal effect)
How it was run: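 Tox21 library compounds were tested for cytotoxicity against NFkB-bla ME-180 cells during a 5 hr exposure at 37 C. CellTiter-Glo luminescence served as the viability read-out.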

[11] = qHTS assay to identify small molecule agonists of the endoplasmic reticulum stress response signaling pathway (AID 1159516; active means well fitted activation curve with a large enough effect in the signal ratio in the repeat runs, not every such curve was filed as active; the % refers to the signal ratio)
How it was run: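 Fluorescence at 460 and 530 nm (405 nm excitation) reports beta-lactamase from an ER stress response element in HeLa cells treated 5 hr at 37 C.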

[12] = qHTS assay to identify small molecule agonists of the endoplasmic reticulum stress response signaling pathway - cell viability counter screen (AID 1159517; calls by dose curve; further: nearly all actives have a fitted effect of over 50% in size; further: potency means the concentration at half of the fitted maximal effect)
How it was run: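 ESRE-bla HeLa cells (1,500/well) were plated overnight at 37 C and exposed to compounds for 5 hr. After the 2 hr beta-lactamase substrate read, CellTiter-Glo went into the same wells, and luminescence was read after 30 min at room temperature.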

[13] = qHTS assay to identify small molecule antagonists of the retinoid-related orphan receptor gamma (ROR-gamma) signaling pathway - cell viability counter screen (AID 1159520); further: nearly all actives have a fitted effect of over 50% in size; further: potency means the concentration at half of the fitted maximal effect
How it was run: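 Cytotoxicity was read from cellular ATP (CellTiter-Glo luminescence) after 16 hr at 37 C with 1 uM doxycycline induction. The inducer was added 2 hr after compound transfer to Tet-on ROR gamma CHO cells.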

[14] = target: Nuclear receptor ROR-gamma (Homo sapiens) (UniProt P51449); test: qHTS assay to identify small molecule antagonists of the retinoid-related orphan receptor gamma (ROR-gamma) signaling pathway (AID 1159521; further: nearly all actives have a fitted effect of over 50% in size; further: potency means the concentration at half of the fitted maximal effect)
How it was run: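 CHO Tet-on RORγ, RORE-luc reporter. Cpd 2 h pre-incubation, then dox hyclate 1 uM final, 16 h, 37 C/5% CO2. ONE-Glo luminescence; decrease = antagonist.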

[15] = qHTS assay to identify small molecule agonists of the AP-1 signaling pathway - cell viability counter screen (AID 1159525; calls by dose curve; further: nearly all actives have a fitted effect of over 55% in size; further: potency means the concentration at half of the fitted maximal effect)
How it was run: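 Intracellular ATP by Cell Titer Glo luminescence (30 min, RT) in the same ME-180 AP-1-bla wells after the 5 h compound exposure at 37 °C. Normalised to tetra n-octyl ammonium bromide and DMSO controls.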

[16] = qHTS assay to identify small molecule agonists of the AP-1 signaling pathway (AID 1159526; calls by dose curve)
[17] = target: Retinoic acid receptor RXR-alpha (Homo sapiens) (UniProt P19793); test: qHTS assay to identify small molecule agonists of the RXR signaling pathway (AID 1159527; calls by dose curve; further: nearly all actives have a fitted effect of over 35% in size; further: potency means the concentration at half of the fitted maximal effect)
How it was run: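 Read-out: beta-lactamase FRET ratio (405 nm excitation, 460 and 530 nm emission) after 2 hr substrate loading at room temperature. Cells were RXR-alpha-UAS-bla HEK 293T treated with compounds for 16 hr in 2% charcoal-stripped FBS medium.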

[18] = qHTS assay to identify small molecule antagonists of the peroxisome proliferator-activated receptor delta (PPARd) signaling pathway - cell viability counter screen (AID 743213); further: nearly all actives have a fitted effect of over 50% in size; further: potency means the concentration at half of the fitted maximal effect
How it was run: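 Viability counter-screen, qHTS format: PPARd-bla HEK293H, L165041 300 nM final, 17 h compound exposure at 37 C, CellTiter-Glo luminescence after 30 min RT.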

[19] = target: Bile acid receptor (Homo sapiens) (UniProt Q96RI1); test: qHTS assay to identify small molecule antagonists of the farnesoid-X-receptor (FXR) signaling pathway (AID 743217; active means well fitted inhibition curve with a large enough effect in the signal ratio in the repeat runs, not every such curve was filed as active; the % refers to the signal ratio)
How it was run: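 Test compounds are pin-transferred onto FXR-bla HEK 293T cells, then chenodeoxycholic acid is added at 50 uM final. After 16 h at 37 °C, LiveBLAzer B/G substrate is applied for 2 h at room temperature and fluorescence read.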

[20] = target: Bile acid receptor (Homo sapiens) (UniProt Q96RI1); test: qHTS assay to identify small molecule agonists of the farnesoid-X-receptor (FXR) signaling pathway (AID 743220; active means well fitted activation curve with a large enough effect in the signal ratio in the repeat runs, not every such curve was filed as active; the % refers to the signal ratio)
How it was run: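 FXR-UAS-bla HEK 293T cells carrying a UAS-driven beta-lactamase reporter were plated for 5 h at 37C/5% CO2, then exposed to DMSO-dissolved Tox21 10K compounds for 16 h at 37C. A LiveBLAzer B/G FRET substrate was loaded for 2 h at room temperature before fluorescence reading.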

Measured: Potency

Vitamin D3 receptor (Homo sapiens), sequence (P11473 whole entry, looked up): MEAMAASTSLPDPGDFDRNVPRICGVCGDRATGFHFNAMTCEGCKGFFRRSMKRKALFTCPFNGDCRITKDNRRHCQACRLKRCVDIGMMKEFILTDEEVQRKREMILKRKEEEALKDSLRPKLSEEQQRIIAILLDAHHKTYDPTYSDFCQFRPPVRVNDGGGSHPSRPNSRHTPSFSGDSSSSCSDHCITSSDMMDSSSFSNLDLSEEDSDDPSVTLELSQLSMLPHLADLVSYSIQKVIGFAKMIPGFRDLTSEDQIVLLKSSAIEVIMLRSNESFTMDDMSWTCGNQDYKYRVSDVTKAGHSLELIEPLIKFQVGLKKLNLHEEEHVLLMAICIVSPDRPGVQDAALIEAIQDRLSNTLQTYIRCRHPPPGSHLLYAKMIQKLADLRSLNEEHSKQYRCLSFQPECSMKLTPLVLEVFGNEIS
Peroxisome proliferator-activated receptor delta (Homo sapiens), sequence (Q03181 whole entry, looked up): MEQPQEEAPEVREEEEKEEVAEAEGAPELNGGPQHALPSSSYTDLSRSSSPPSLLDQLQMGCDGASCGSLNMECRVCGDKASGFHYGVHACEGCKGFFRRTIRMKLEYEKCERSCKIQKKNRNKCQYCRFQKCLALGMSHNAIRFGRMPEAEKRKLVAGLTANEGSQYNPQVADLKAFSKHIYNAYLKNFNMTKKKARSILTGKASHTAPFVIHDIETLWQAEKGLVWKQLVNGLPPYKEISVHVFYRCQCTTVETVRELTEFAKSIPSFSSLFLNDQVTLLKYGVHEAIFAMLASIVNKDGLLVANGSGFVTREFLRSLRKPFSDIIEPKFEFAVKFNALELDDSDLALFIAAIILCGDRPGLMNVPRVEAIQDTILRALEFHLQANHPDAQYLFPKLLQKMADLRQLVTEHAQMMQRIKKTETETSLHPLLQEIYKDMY
Bile acid receptor (Homo sapiens), sequence (Q96RI1 whole entry, looked up): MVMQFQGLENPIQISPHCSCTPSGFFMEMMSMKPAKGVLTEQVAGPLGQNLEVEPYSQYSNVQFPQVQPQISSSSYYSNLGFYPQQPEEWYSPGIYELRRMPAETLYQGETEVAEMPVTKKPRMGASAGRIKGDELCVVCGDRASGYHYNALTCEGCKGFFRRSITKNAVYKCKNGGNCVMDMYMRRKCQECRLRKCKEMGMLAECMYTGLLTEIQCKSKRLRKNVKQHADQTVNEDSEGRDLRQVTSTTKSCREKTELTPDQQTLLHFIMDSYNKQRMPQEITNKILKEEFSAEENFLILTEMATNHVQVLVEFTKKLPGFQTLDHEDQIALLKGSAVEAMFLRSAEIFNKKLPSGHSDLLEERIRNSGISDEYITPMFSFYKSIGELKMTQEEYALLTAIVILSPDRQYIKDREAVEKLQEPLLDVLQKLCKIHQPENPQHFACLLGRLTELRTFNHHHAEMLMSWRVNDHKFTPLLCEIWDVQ
Retinoic acid receptor RXR-alpha (Homo sapiens), sequence (P19793 whole entry, looked up): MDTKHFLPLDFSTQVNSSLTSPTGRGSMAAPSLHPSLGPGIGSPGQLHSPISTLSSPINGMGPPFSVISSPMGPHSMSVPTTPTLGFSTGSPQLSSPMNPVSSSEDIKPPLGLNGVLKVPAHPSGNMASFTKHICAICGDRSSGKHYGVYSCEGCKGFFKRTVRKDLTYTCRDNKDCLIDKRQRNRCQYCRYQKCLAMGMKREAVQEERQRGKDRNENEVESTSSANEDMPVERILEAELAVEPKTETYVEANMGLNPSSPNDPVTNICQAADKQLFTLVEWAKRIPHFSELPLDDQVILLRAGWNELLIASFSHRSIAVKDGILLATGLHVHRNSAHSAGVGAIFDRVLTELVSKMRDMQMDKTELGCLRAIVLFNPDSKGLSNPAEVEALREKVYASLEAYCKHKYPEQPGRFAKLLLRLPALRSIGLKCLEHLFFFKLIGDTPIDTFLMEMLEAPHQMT

OCCOCCN1CCN(C(c2ccccc2)c2ccc(Cl)cc2)CC1 (stereo unspecified)
inactive: [1] | [2] | [3] | [4] | [5] | [6] | [7] | [8] | [9] | [10] | [11] | [12] | [13] | [15] | [16]
47.9 µM (active) and inactive: [14]

O=C(O)CP(=O)(O)O
inactive: [1] | [4] | [5] | [7] | [9] | [10] | [11] | [12] | [13] | [14] | [15] | [16] | [17]

O=C(OCc1ccccc1)c1ccc(O)cc1
inactive: [18] | [19] | [4] | [20] | [5] | [8] | [9] | [10] | [11] | [12] | [13] | [14] | [15] | [16] | [17]

O=C(Cl)c1cccc(C(=O)Cl)c1
inactive: [18] | [3] | [4] | [5] | [6] | [7] | [8] | [9] | [10] | [11] | [12] | [13] | [14] | [15] | [16] | [17]

N[C@@H]1CONC1=O
inactive: [19] | [4] | [20] | [5] | [6] | [7] | [8] | [9] | [10] | [11] | [12] | [13] | [14] | [15] | [16] | [17]

COc1ccc(COC(C)=O)cc1
inactive: [2] | [18] | [3] | [19] | [4] | [20] | [5] | [6] | [7] | [8] | [9] | [10] | [11] | [12] | [13] | [14] | [15] | [16] | [17]

CC1=CC(=O)c2ccccc2C1=O
inactive: [11]
active: [1] 19.5 µM and 26.6 µM | [18] 19.5 µM | [3] 33.5 µM | [4] 24.5 µM | [8] 17.4 µM and 11.9 µM | [9] 17.4 µM and 21.3 µM | [10] 24.5 µM | [12] 43.6 µM | [13] 15.4 µM and 29.8 µM | [14] 12.2 µM | [15] 17.4 µM

CC(C)C(=O)c1c(C(C)C)nn2ccccc12
inactive: [18] | [3] | [19] | [4] | [20] | [5] | [7] | [8] | [9] | [10] | [11] | [12] | [13] | [14] | [15] | [16]
active: [17] 23.9 µM

CO[Si](OC)(OC)c1ccccc1
inactive: [18] | [3] | [4] | [5] | [7] | [8] | [9] | [10] | [11] | [12] | [13] | [14] | [15] | [16] | [17]

CCCOC(=O)c1cc(O)c(O)c(O)c1
inactive: [2] | [18] | [3] | [4] | [20] | [5] | [6] | [7] | [8] | [9] | [10] | [11] | [12] | [13] | [15] | [16]
active: [14] 27.2 µM

From PubChem BioAssay (Tox21)
